An excerpt weighted towards active compounds, which were near 1.9% of everything screened.
Epigenetic reg = Quantitative High-Throughput Screen for Regulators of Epigenetic Control; murine LDR cells, GFP reporter derepression, 30 h; Potency, µM (titrated, usually from 53.9 µM), most hits filed as activators; 280,000 tested, 0.2% active; AID 1865, 2009; active means well fitted activation curve with a large enough effect; inconclusive means small, poorly fitted or top-dose-only effect; further: nearly all actives have a fitted effect of over 60% in size
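Murine LDR cells carrying a silenced, genomically integrated CMV-driven GFP reporter were exposed to compound for 30 hours at 37 C. After PBS washes, GFP-positive cells (20–120 um objects) were counted by laser-scanning microplate cytometry.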
ClpP mod = qHTS Assay for Activators of ClpP; AID 651965, 2013; ATP-dependent Clp protease proteolytic subunit (Bacillus subtilis (strain 168)), P80244; 340,000 tested, 1.9% active; Potency, µM (titrated, usually from 57.5 µM); purified B. subtilis ClpP, FRET peptide cleavage, 20 min; active means well fitted falling curve with a large enough effect; inconclusive means small, poorly fitted or top-dose-only effect; inactive means no such curve, though single readings can be large or run the other way; further: the source files actives as falling curves though it sought activators and does not explain the sign; nearly all actives have a fitted effect of over 65% in size
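Purified B. subtilis ClpP, 10 microg/mL final in Tris/HCl pH8 with KCl, BSA, glycerol and Tween-20, cleaved an Abz/nitrotyrosine-quenched decapeptide. Fluorescence (ex 320, em 430) was read at 0 and 20 min at room temperature. Delta was normalized to 5.8 microM ADEP and DMSO/no-enzyme controls.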
Menin MLL FP TR = qHTS Assay for Inhibitors Targeting the Menin-MLL Interaction in MLL Related Leukemias: Competition With Texas Red Labeled MLL-derived Mutant Peptide; AID 1768, 2009; O00255; Menin + Texas Red MLL mutant peptide, fluorescence polarization; Potency, µM (highest dose often 61.6 µM), most hits filed as inhibitors; 270,000 tested, 0.23% active; active means well fitted inhibition curve with a large enough effect in the polarisation, with a control signal flat, not every such curve was filed as active; inconclusive means small, poorly fitted or top-dose-only effect, or effect the other way, or a change in a side signal; inactive means no such curve, though single readings can be large or run the other way; the % refers to the polarisation
Target sequence (O00255 whole entry, looked up): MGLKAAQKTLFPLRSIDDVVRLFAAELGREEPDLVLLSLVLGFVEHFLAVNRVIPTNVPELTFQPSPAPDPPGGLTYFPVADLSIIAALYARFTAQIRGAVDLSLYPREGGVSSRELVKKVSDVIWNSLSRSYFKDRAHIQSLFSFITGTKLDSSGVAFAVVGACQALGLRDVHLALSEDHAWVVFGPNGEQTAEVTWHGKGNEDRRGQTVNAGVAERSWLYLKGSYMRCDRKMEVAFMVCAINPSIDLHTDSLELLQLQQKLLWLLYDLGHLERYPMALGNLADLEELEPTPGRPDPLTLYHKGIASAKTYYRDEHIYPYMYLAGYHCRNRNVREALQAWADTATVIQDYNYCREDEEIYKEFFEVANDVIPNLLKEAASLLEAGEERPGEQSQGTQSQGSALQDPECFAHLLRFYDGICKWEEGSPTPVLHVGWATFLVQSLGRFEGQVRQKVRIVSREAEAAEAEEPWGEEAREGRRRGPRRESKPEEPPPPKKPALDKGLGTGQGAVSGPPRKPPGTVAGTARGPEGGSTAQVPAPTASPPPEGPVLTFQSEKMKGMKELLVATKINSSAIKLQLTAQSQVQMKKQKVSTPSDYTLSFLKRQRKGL
Menin-MLL FL inh = qHTS Assay for Inhibitors Targeting the Menin-MLL Interaction in MLL Related Leukemias: Competition With Fluorescein Labeled MLL-derived Peptide; Fluorescence polarization, fluorescein-MLL peptide displacement from menin; FP activity change, % at 61.4 µM; 290,000 tested, under 10 active; AID 1766, 2009; active means well fitted curve in the direction sought with a large enough effect in the polarisation, not every such curve was filed as active; inconclusive means small, poorly fitted or top-dose-only effect, or effect the other way, or a change in a side signal; inactive means no such curve, though single readings can be large or run the other way; the % refers to the polarisation
MLL CXXC-DNA inh = qHTS Fluorescence Polarization Assay for Inhibitors of MLL CXXC domain - DNA interaction | 290,000 tested, 0.037% active | Potency, µM (highest dose often 115 µM), actives largely listed as inhibitors | MLL-CXXC / FITC-HOXA9 DNA fluorescence polarization | Histone-lysine N-methyltransferase 2A (Homo sapiens), Q03164; active means well fitted inhibition curve with a large enough effect in the polarisation, with a control signal flat, not every such curve was filed as active; inconclusive means small, poorly fitted or top-dose-only effect, or effect the other way, or a change in a side signal; inactive means no such curve, though single readings can be large or run the other way; the % refers to the polarisation
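Purified MLL-CXXC (added from a 7 uM solution) was preincubated 5 min at ambient with pinned compounds in 50 mM Tris-HCl pH 7.5, 50 mM NaCl, 1 mM DTT, 0.05% BSA. Fluorescein-labeled HOX-A9 DNA (50 nM solution) followed, 30 min, then polarization read.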
PINK1 modulator = A Quantitative High throughput Screen to Identify Chemical Modulators of PINK1 Expression | PINK1 immunofluorescence, high-content cytometry, 24 h | Potency, µM (doses to about 76.6 µM), actives largely listed as activators | 410,000 tested, 0.2% active | AID 624263, 2012; active means well fitted activation curve with a large enough effect; inconclusive means small, poorly fitted or top-dose-only effect; cell line not stated here; further: nearly all actives have a fitted effect of over 65% in size
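A stable cell line was treated with compounds at 5 concentrations for 24 hours, with CCCP as control. PINK1 levels and mitochondrial localization were measured by immunofluorescence with mitochondrial, cell and nuclear markers after fixation, read by laser-scanning cytometry.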
Hits are given with their value; [ ] = dose if it differs, or a comment.

For FC(F)(F)c1cccc(-c2nc3nc(Cl)c(Cl)nc3[nH]2)c1 the results were Epigenetic reg inactive, ClpP mod inactive, Menin MLL FP TR inactive, Menin-MLL FL inh inconclusive, MLL CXXC-DNA inh inactive and PINK1 modulator 2.82µM.
`CCCn1cc(S(=O)(=O)c2ccccc2)c(=O)c2cc(F)c(N3CCCCC3)cc21` gave Epigenetic reg inactive, ClpP mod inconclusive and PINK1 modulator inactive.
`COc1ccc(CCn2c(=O)[nH]c3cc(C(=O)N4CCN(c5ccccn5)CC4)ccc3c2=O)cc1OC` gave Epigenetic reg inactive, ClpP mod 11.2µM, Menin MLL FP TR inactive, Menin-MLL FL inh inactive, MLL CXXC-DNA inh inactive and PINK1 modulator inactive.
For COCCn1c(=NC(=O)c2sc3ccccc3c2Cl)sc2cc(S(N)(=O)=O)ccc21 the results were Epigenetic reg inactive, ClpP mod 22µM, Menin MLL FP TR inactive, Menin-MLL FL inh inactive, MLL CXXC-DNA inh inactive and PINK1 modulator inactive.
CCC(C)NC(=O)CN1C(=O)NC2NC(=O)NC21 (stereo unspecified) was read as Epigenetic reg inactive, ClpP mod inactive, Menin-MLL FL inh inactive, MLL CXXC-DNA inh inactive and PINK1 modulator inactive.
CSCCC(NC(=O)c1cccc([N+](=O)[O-])c1)C(=O)O (stereo unspecified) was read as Epigenetic reg inactive, ClpP mod 25.1µM, Menin MLL FP TR inactive, Menin-MLL FL inh inactive, MLL CXXC-DNA inh inactive and PINK1 modulator inactive.
Cn1ccnc1Sc1ccc(C(N)=O)cc1[N+](=O)[O-] was read as Epigenetic reg inactive, ClpP mod 31.6µM, Menin MLL FP TR inactive, Menin-MLL FL inh inactive, MLL CXXC-DNA inh inactive and PINK1 modulator inactive.
For N#Cc1ccc2ccn(CC(=O)NC3CCCCC3)c2c1 the results were Epigenetic reg inactive, ClpP mod inconclusive, Menin MLL FP TR inactive, Menin-MLL FL inh inactive, MLL CXXC-DNA inh inactive and PINK1 modulator inactive.
CCCN1CNc2c(c(=O)[nH]c(=S)n2CCc2cccc(C)c2C)C1 was read as ClpP mod inactive and PINK1 modulator inactive.
For CCn1cc(CN2CCOc3ccc(C(O)C4CCCCC4)cc3C2)c(C)n1 (stereo unspecified) the results were PINK1 modulator inactive.
`CSc1ccc(-c2cc3c(c4c2ccn4C)C2CCC3O2)cc1` (stereo unspecified) gave ClpP mod inactive and PINK1 modulator inactive.
`O=S(=O)(c1ccc(-c2csc(Nc3ccc(F)cc3)n2)cc1)N1CCCC1` gave Epigenetic reg inactive, ClpP mod 20µM, Menin MLL FP TR inconclusive, Menin-MLL FL inh inactive, MLL CXXC-DNA inh inactive and PINK1 modulator inactive.
For Cc1ccc(C)c(CN2CCC3(CCC(CNC(=O)c4ccnn4C)O3)CC2)c1 (stereo unspecified) the results were PINK1 modulator inactive.
Screening C=CCc1cccc2cc(C(=O)NC)c(=O)oc12 returned Epigenetic reg inactive, ClpP mod 22.4µM, Menin MLL FP TR inactive, Menin-MLL FL inh inactive, MLL CXXC-DNA inh inactive and PINK1 modulator inactive.
CCOC(=O)C1=C(O)/C(=C/c2cn(CC(=O)NCC3CCCO3)c3ccccc23)SC1=Nc1ccc(C)cc1 (stereo unspecified) was read as ClpP mod inactive and PINK1 modulator 14µM.
`CCCCC(=O)Nc1c(-c2ccc(OC)c(OC)c2)c(=O)c2ccccc2n1C` gave ClpP mod inactive, Menin MLL FP TR inactive, Menin-MLL FL inh inactive, MLL CXXC-DNA inh inactive and PINK1 modulator inactive.
`CC(C)C1N=C2c3ccccc3N=C(SCC(=O)NCCc3ccc(S(N)(=O)=O)cc3)N2C1=O` (stereo unspecified) gave Epigenetic reg inactive, ClpP mod 31.6µM, Menin MLL FP TR inactive, Menin-MLL FL inh inactive, MLL CXXC-DNA inh inactive and PINK1 modulator inactive.
`CCc1nnc(NC(=O)CCC(=O)N2CCN(c3ccccn3)CC2)s1` gave Epigenetic reg inactive, ClpP mod 17.8µM, Menin MLL FP TR inactive, Menin-MLL FL inh inactive, MLL CXXC-DNA inh inactive and PINK1 modulator inactive.
CCOC(=O)NC(=O)/C(C#N)=N\Nc1cccc(Cl)c1 was read as Epigenetic reg inactive, Menin-MLL FL inh inactive, MLL CXXC-DNA inh inactive and PINK1 modulator 16µM.
Screening COc1ccc2c(c1)C/C(=C\c1ccc(N(C)C)cc1)C2=O returned ClpP mod inactive and PINK1 modulator inactive.
`COC(=O)NC(c1cccc(F)c1)[C@@]1(C(=O)OC)CCCC1=O` (stereo partly specified) gave Epigenetic reg inactive[10.1 µM], Menin MLL FP TR inactive[11.7 µM] and Menin-MLL FL inh inactive[11.7 µM].
Screening Cc1cc(/C=C/c2ccnc3ccccc23)ccc1N(C)C returned ClpP mod inactive.
Screening O=C(O)CCc1ccc(-c2ccc(Br)cc2)n1CC(=O)O returned Epigenetic reg inactive, ClpP mod inactive, Menin MLL FP TR inactive, Menin-MLL FL inh inactive, MLL CXXC-DNA inh inactive and PINK1 modulator inactive.
`Cc1cccc(CNC(=O)c2cnn(-c3ncc(C)c(-c4ccc(F)cc4)n3)c2C)n1` gave PINK1 modulator inactive.
For COc1ccc(-c2cc(C(=O)NCCCN3CCCC3=O)c3ccccc3n2)cc1 the results were ClpP mod inconclusive and PINK1 modulator inactive.
`COc1ccc(NS(=O)(=O)c2cccc(C(=O)NNC(=O)c3cncc(Br)c3)c2)cc1` gave ClpP mod 28.2µM and PINK1 modulator inactive.
CC(C)NC(=O)/C(=C/c1ccco1)c1ccccc1 was read as Epigenetic reg inactive, ClpP mod inactive, Menin MLL FP TR inactive, Menin-MLL FL inh inactive, MLL CXXC-DNA inh inactive and PINK1 modulator inactive.
For COc1ccccc1Oc1coc2c(CN3CCN(C)CC3)c(O)ccc2c1=O the results were Epigenetic reg inactive, ClpP mod 25.1µM, Menin MLL FP TR inactive, Menin-MLL FL inh inactive, MLL CXXC-DNA inh inactive and PINK1 modulator inactive.
Screening CC1=CC(C)(C)Nc2ccc(Cc3ccc4c(c3)C(C)=CC(C)(C)N4)cc21 returned Epigenetic reg inactive, ClpP mod inactive, Menin MLL FP TR inconclusive, Menin-MLL FL inh inactive, MLL CXXC-DNA inh inactive and PINK1 modulator inactive.
